Bioassay records: PubChem, SRMLSC
NADH coupling: inhibitors of PK/LDH coupling enzymes, profiling panel, artefact control, biochemical, MLSMR library | IC50, µM (series often up to 10 µM), for inactives: at the highest dose inhibition | 65,000 compounds, 0.02% hits | AID 774, 2007 | coupled PK/LDH NADH assays, four targets;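 active means single-dose screening hits from any of four coupled enzyme assays that gave an IC50 when retested across doses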;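 further: the DPM-DC format reads NADH fluorescence rather than 340 nm absorbance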
Spn DPM-DC inh: S. pneumoniae DPM-DC inhibitors, primary screen, biochemical, PK/LDH-coupled NADH fluorescence; 65,000 compounds, 0.49% hits; calls only at 10 µM; diphosphomevalonate decarboxylase (Streptococcus pneumoniae D39); purified DPM-DC; AID 556, 2006;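 active means the 320 compounds with the highest percent inhibition in the single-dose primary screen, excluding strongly autofluorescent ones, cut at about 32% in these data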;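 further: kinetic rate of NADH fluorescence loss reporting ADP formed by the decarboxylase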
Spn PMK inh: S. pneumoniae PMK inhibitors, primary screen, biochemical, mevalonate pathway, pilot trial included; 65,000 compounds, 0.49% hits; purified PMK, PK/LDH-coupled NADH absorbance 340 nm; inhibition, % at 10 µM;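 active means top-ranked compounds by inhibition in the single 10 µM screen, taking a fixed number of the strongest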;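 further: 0% = full reaction with DMSO carrier and 100% = background rate without enzyme reaction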
Autofluor 339: intrinsic fluorescence of library compounds, ex339/em460 – biochemical, MLSMR library, data from DPM-DC assay, artefact control, profiling panel; fluorescence fold increase at 10 µM; 65,000 compounds, 5.5% hits; compound autofluorescence, ex339/em460 nm, NADH buffer; active compounds read high; 1 = no-compound wells, NADH background;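 active means at 10 µM, mean starting fluorescence two-fold or more over control wells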;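 further: signal is the first read of a kinetic run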
MK inhibit: S. pneumoniae MK inhibitors, primary screen, biochemical, PK/LDH-coupled NADH absorbance; 65,000 compounds, 0.48% hits; purified MK, PK/LDH-coupled NADH absorbance 340 nm; inhibition, % at 10 µM; mevalonate kinase [Streptococcus pneumoniae D39]; AID 555, 2006;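 active means ranked among the strongest by inhibition in the single 10 µM screen, a fixed top-ranked set picked for dose follow-up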
An asterisk follows results filed as active; [ ] = dose if it differs, or a comment. Rows were chosen to be rich in hits. Some 6.6% of all compounds tested hit in one or more screens of this group.

Screening CCC(=NCC1CCCO1)c1c(O)n(-c2ccccc2)c(=O)[nH]c1=O (centres undefined) returned NADH coupling 5%, Spn DPM-DC inh inactive, Spn PMK inh 8, Autofluor 339 1.1 and MK inhibit 8.
For Cc1cc(OCc2nn[nH]n2)c2c3c(c(=O)oc2c1)CCCC3 the results were NADH coupling 8%, Spn PMK inh 8, Autofluor 339 3.8* and MK inhibit 7.
c1ccc2c(c1)[nH]c1cnccc12 was read as NADH coupling 1%, Spn PMK inh 4, Autofluor 339 2.4* and MK inhibit 7.
`CC12CN3CC(C)(CN(C1)C3c1cccs1)C2O` (centres undefined) gave NADH coupling 5%, Spn DPM-DC inh inactive, Spn PMK inh 5, Autofluor 339 1.1 and MK inhibit 9.
For CN(CC1COc2ccccc2O1)c1nc(-c2cccnc2)nc2ccccc12 (centres undefined) the results were NADH coupling 3%, Spn DPM-DC inh inactive, Spn PMK inh 7, Autofluor 339 1.2 and MK inhibit 1.
Cc1[nH]c2ccccc2c1/C=N/O was read as NADH coupling 4%, Spn DPM-DC inh inactive, Spn PMK inh 9, Autofluor 339 1.2 and MK inhibit 3.
`Cc1ccc(N2C(=O)NC(=O)C3(Cc4ccccc4N4CCN(c5ccccc5)CC43)C2=O)cc1` (centres undefined) gave NADH coupling 8%, Spn DPM-DC inh inactive, Spn PMK inh 11, Autofluor 339 1.1 and MK inhibit 9.
For CCC(C)NC(=O)c1c(N)n(CC2CCCO2)c2nc3ccccc3nc12 (centres undefined) the results were NADH coupling 4%, Spn PMK inh 17, Autofluor 339 2.5* and MK inhibit 8.
Nc1ccccc1C(=O)OCCOc1ccccc1 was read as NADH coupling 7%, Spn DPM-DC inh inactive, Spn PMK inh 10, Autofluor 339 2.8* and MK inhibit 7.
Fc1ccccc1N1CCN(Cc2c(F)cccc2F)CC1 was read as NADH coupling 16%, Spn DPM-DC inh inactive, Spn PMK inh 0, Autofluor 339 1.1 and MK inhibit 49*.
`CN1C(=O)N(C)C(=O)C2(Sc3ccccc3C2=O)C1=O` gave NADH coupling 4%, Spn PMK inh 7, Autofluor 339 5* and MK inhibit 0.
Screening [N-]=[N+]=CC(=O)OC[C@H](N)C(=O)O returned NADH coupling 4%, Spn DPM-DC inh inactive, Spn PMK inh 18, Autofluor 339 1 and MK inhibit 7.
Screening COc1ccc(CN2CCN(c3ccccc3)CC2)c(C)c1C returned NADH coupling 24%, Spn DPM-DC inh inactive, Spn PMK inh 23, Autofluor 339 1.1 and MK inhibit 50*.
Cc1ccnc(-n2c(C)nc3ccccc3c2=O)c1 was read as NADH coupling 6%, Spn DPM-DC inh inactive, Spn PMK inh 8, Autofluor 339 1.1 and MK inhibit 9.
c1ccc2c3c([nH]c2c1)CNCC3 was read as NADH coupling 3%, Spn DPM-DC inh inactive, Spn PMK inh 8, Autofluor 339 1 and MK inhibit 8.
CCCCn1c(O)c(C=Nc2c(C)n(C)n(-c3ccccc3)c2=O)c(=O)[nH]c1=O was read as NADH coupling 10%, Spn DPM-DC inh inactive, Spn PMK inh 11, Autofluor 339 1.2 and MK inhibit 17.
`Fc1ccccc1N1CCN(Cc2ccc3c(c2)OCO3)CC1` gave NADH coupling 14%, Spn DPM-DC inh inactive, Spn PMK inh 8, Autofluor 339 1.1 and MK inhibit 34.
CN1CCc2nc(SCC(=O)OC(C)(C)C)c(C#N)cc2C1 was read as NADH coupling 7%, Spn PMK inh 0, Autofluor 339 2.3* and MK inhibit 13.
CN1C(=O)N(C)C(=O)C(CCc2ccccn2)(CCc2ccccn2)C1=O was read as NADH coupling 10%, Spn DPM-DC inh inactive, Spn PMK inh 10, Autofluor 339 1.1 and MK inhibit 8.
For COc1cc(OC)c(OC)cc1CNC(C)C(O)c1ccccc1 (centres undefined) the results were NADH coupling 8%, Spn DPM-DC inh inactive, Spn PMK inh 13, Autofluor 339 1.1 and MK inhibit 10.
`O=C(CN1C2CCC1CC(O)(c1cccnc1)C2)Nc1ccc2c(c1)OCO2` (centres undefined) gave NADH coupling 4%, Spn DPM-DC inh inactive, Spn PMK inh 11, Autofluor 339 1 and MK inhibit 3.
`C=CCOC(=O)COc1cc(C)cc2oc(=O)c3c(c12)CCC3` gave NADH coupling 3%, Spn PMK inh 13, Autofluor 339 2.4* and MK inhibit 7.
COCCNC(=O)c1c(NC(=O)c2ccco2)n(Cc2ccccc2)c2nc3ccccc3nc12 was read as NADH coupling 13%, Spn PMK inh 19, Autofluor 339 3.8* and MK inhibit 7.
Screening CC(=NCCCn1ccnc1)c1c(O)n(C)c(=O)n(C)c1=O returned NADH coupling 8%, Spn DPM-DC inh inactive, Spn PMK inh 12, Autofluor 339 1.1 and MK inhibit 12.
`CCCCOC(=O)COc1cc(C)cc2oc(=O)c3c(c12)CCC3` gave NADH coupling 3%, Spn DPM-DC inh inactive, Spn PMK inh 0, Autofluor 339 1.6 and MK inhibit 9.
`Cc1cccc(N2CCc3c2nc2ccccc2c3N)c1` gave NADH coupling 0%, Spn PMK inh 0, Autofluor 339 3.8* and MK inhibit 0.
`CCOCC(=O)NC1CCSC1=O` (centres undefined) gave NADH coupling 3%, Spn DPM-DC inh inactive, Spn PMK inh 25*, Autofluor 339 0.99 and MK inhibit 2.
`Cc1c2ccncc2c(C)c2c1[nH]c1ccccc12` gave NADH coupling 1%, Spn DPM-DC inh active[fluoresces], Spn PMK inh 1, Autofluor 339 2* and MK inhibit 5.
Screening CCC(C)NC(=O)c1c(N)n(Cc2ccc3c(c2)OCO3)c2nc3ccccc3nc12 (centres undefined) returned NADH coupling 7%, Spn PMK inh 0, Autofluor 339 4* and MK inhibit 14.
`COc1cc(OC)c(OC)cc1CNCCc1ccc(OC)c(OC)c1` gave NADH coupling 14%, Spn DPM-DC inh inactive, Spn PMK inh 0, Autofluor 339 1 and MK inhibit 42*.
Screening COC(=O)c1c(C)n(Cc2ccc3c(c2)OCO3)c2ccc(O)cc12 returned NADH coupling 2%, Spn DPM-DC inh inactive, Spn PMK inh 2, Autofluor 339 1.1 and MK inhibit 8.
`CSc1ccc(C(=O)C(C)(C)N2CCOCC2)cc1` gave NADH coupling 2%, Spn DPM-DC inh inactive, Spn PMK inh 11, Autofluor 339 1 and MK inhibit 5.
